The list is not random: actives were taken first. Their share in the collection is about 12%.
Lmaj promast – Leishmania major promastigote growth inhibition | Leishmania major promastigotes, resazurin fluorescence viability | inhibition, % at 10 µM | 200,000 tested, 9% active; in the data active = inhibition above about 50%;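 also: promastigotes grown with compound for 44 hours at 28 °C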
ROMK mod – human ROMK K+ channel modulation, primary screen; Tet-inducible ROMK, thallium flux fluorescence; actives lie on both sides; 130,000 tested, 2% active; AID 1918; P48048; B-score at 10 µM;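 active = signal ratio slope over the read window, or its plate-corrected B-score, at least 3 SD from the plate mean, either direction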;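 also: B-score of the F/F0 ratio slope over 7 to 12 s after thallium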
WT yeast gro inh – growth inhibition of WT yeast, mitochondrial fusion screen | AID 1362 | 190,000 tested, 2.1% active | inhibition, % at 10 µM | mitochondrial fusion phenotypic screen, WT strain; in the data active = inhibition above about 58%; tested in S. cerevisiae
m-calpain inh – calpain II (pig) inhibition | purified calpain II, fluorogenic peptide substrate, 30 min | inhibition, % at 16 µM | 220,000 tested, 0.37% active;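 active = inhibition above about 50%, limit read from the data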
KCC2 mod – KCC2 (human) Cl- transport modulation; B-score of Tl+ flux slope (higher = more flux/activation; lower = inhibition) at 10 µM; Q9H2X9; 190,000 tested, 2.2% active; KCC2 cells, thallium flux FluoZin-2 fluorescence; AID 1456;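 active = thallium flux slope and its plate-corrected score both differing from the plate sample mean at a set confidence after two filtering rounds, in either direction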;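 also: slope of fluorescence scaled to starting intensity during 10 to 20 s after thallium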
ROMK hit retest – retested hit modulating human ROMK potassium channel; shares compounds with ROMK mod; AID 1917; ROMK thallium flux, fluorescence ratio; active compounds read low; 3,000 tested, 54% active; normalized thallium flux (F/F0 slope) at 10 µM;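 active = Flux at 10 µM at least 3 SD below or above vehicle control mean in one or both replicates; inconclusive = no clear call, values can overlap the other calls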
* marks the source's active call; other numbers are inactive results; i = inactive; ? = inconclusive; nt = no result shown.

SMILES	Lmaj promast	ROMK mod	WT yeast gro inh	m-calpain inh	KCC2 mod	ROMK hit retest
CC(OC(=O)C1=Cc2ccccc2OC1)C(=O)NCc1ccco1 (centres undefined)	-8	-0.22	-10	-10	-2.3	nt
COc1cc(CNCCN2CCOCC2)ccc1OCc1ccc(Cl)cc1Cl	100*	nt	-7	-18	0.083	0.055*
COc1ccc(OC)c(/C=C2\SC(=S)N(C(C(=O)O)c3ccccc3)C2=O)c1 (centres undefined)	nt	nt	nt	32	nt	0.052*
S=C(NCCN1CCOCC1)NC1CCCC1	-1	1.1	0	-17	-0.25	nt
CCOc1ccccc1/C=N/NC(=O)CNC(=O)c1cccs1	4	-2.1*	4	14	0.065	0.07
O=C(O)c1ccc(N2CCCCC2)cc1	-9	0.28	-2	4	1.1	nt
COc1ccc(/C=N/n2c(-c3cc(C)[nH]n3)n[nH]c2=S)cc1	nt	nt	nt	0	0.13	nt
O=C1c2ccccc2-c2onc3ccc(N4CCCC4)c1c23	45	-5.6*	42	20	-1.7	0.06*
C=CCCC(=O)Nc1ccc(Br)cn1	-2	2.5*	-5	-20	nt	0.076
Fc1cccc(CCN2C(=S)NC[C@@H]2CC2CCCCC2)c1	nt	nt	nt	15	1.1	nt
N#C/C(=C/c1ccc(N2CCCCC2)o1)C(=O)Nc1ccc(Cl)cc1	-4	nt	4	-15	nt	0.048*
COc1cc(/C=C/[N+](=O)[O-])ccc1OCc1cccc(C(=O)O)c1	-6	-6*	-5	2	-2.8	0.037*
CCCCC[C@H](O)/C=C/C1=C(CCCCCCC(=O)O)C(=O)CC1	-4	nt	5	-8	-2.6	0.081
Cc1ccc2c(c1C)NC(=O)C21N2CCCC2C(C(=O)c2ccc3ccccc3c2)C12C(=O)Nc1ccccc12 (centres undefined)	nt	nt	nt	-77	-0.72	nt
Cc1ccc(C(=O)NCc2ccco2)cc1S(=O)(=O)Nc1cccc(C)c1C	16	-2.7	8	-4	-0.58	nt
Cc1nc(N)nc(N)c1/C=C/C(C)(C)c1ccc(Cl)cc1	100*	-3.8*	69*	26	-0.47	0.064*
Cc1ccccc1NC(=O)c1ccc(-c2ccc(Cl)cc2Cl)o1	39	0.13	57	-2	nt	nt
Cc1ccc(-c2nnc(Nc3ccc(CC(N)=O)cc3)c3ccccc23)cc1	10	nt	20	7	nt	nt
N#C/C(=C\c1cccc(Cl)c1)c1n[nH]c(Cn2cncn2)n1	-8	-2.6*	9	-32	-1.7	0.053*
COc1ccc(-c2n(CC(=O)OC3CC(C)CCC3C(C)C)c3ccccc3[n+]2C)cc1 (centres undefined)	101*	-1.8*	54	-34	-0.41	0.038*
O=C(CSc1nnc(C2CC2)n1-c1ccccc1)Nc1ccc(N2CCOCC2)cc1	-2	nt	-4	6	nt	nt
CCc1ccc(OCCCOc2ccc(C=O)cc2)cc1	-1	nt	4	-58	0.41	nt
CN(C)S(=O)(=O)c1cccc(NC(=O)CNC2CCCCC2)c1	nt	nt	nt	-5	-0.028	nt
COCCn1c(SCC(=O)N2CCCc3ccccc32)nc2ccccc2c1=O	24	-2.7*	10	-42	nt	0.063*
O=C1NC(Cc2c[nH]c3ccccc23)C(=O)N1Cc1ccc(CN2C(=O)NC(Cc3c[nH]c4ccccc34)C2=O)cc1 (centres undefined)	8	-3.9*	-1	-77	-0.012	0.065*
SMILES	Lmaj promast	ROMK mod	WT yeast gro inh	m-calpain inh	KCC2 mod	ROMK hit retest
CC1(C)Oc2ccc(C(=O)N3CCCC3)cc2N(CC(=O)NCc2ccccc2)C1=O	-5	0.59	-2	13	0.29	nt
COc1ccc(NS(=O)(=O)c2ccc(N3CCOCC3)c(NC(=O)c3ccco3)c2)cc1	29	-0.34	-3	-11	-0.12	nt
O=C(O)CCCCCN1C(=O)/C(=C\c2ccncc2)SC1=S	42	-4.1*	-8	22	0.79	0.049*
O=[N+]([O-])c1cccc(/C=C/c2nc3ccc([N+](=O)[O-])cc3[nH]2)c1	55*	-5.2*	11	-100	-0.81	0.042*
Oc1ccc(CCc2n[nH]c(=S)n2-c2ccc(F)cc2)cc1	nt	nt	nt	5	nt	nt
COc1cccc(CC2(CO)CCN(Cc3ccc(NC(C)=O)cc3)CC2)c1	-6	0.4	2	-1	1.2	nt
COCCCNC(=S)NC1CCCCC1	-5	nt	14	-10	0.21	nt
CC(C)(C)c1ccc(Cn2c(=N)n(CC(O)c3ccco3)c3ccccc32)cc1 (centres undefined)	100*	-2.7*	59*	-44	nt	0.051*
N#CCC(=O)N/N=C/c1cc([N+](=O)[O-])ccc1N1CCOCC1	-8	-0.23	10	29	1.3	nt

Assay outcomes from PubChem BioAssay.
